# Assay outcomes deposited in PubChem BioAssay by National Center for Advancing Translational Sciences (NCATS).
# This is a sample that favours compounds with a hit; in the whole collection about 1.1% have one here.
# AMA1 RON2 block: AMA1-RON2 (P. falciparum) interaction inhibition; Potency, µM (series often up to 58.2 µM), for inactives: top-dose activity change, negative = inhibition, usual class: inhibitors; AlphaScreen AMA1-biotinylated RON2 peptide binding; actives 0.2% (n = 360,000);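 further: 0% = vehicle wells and -100% = peptide control; nearly all actives have a fitted effect of over 45% in size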
#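 AMA1 (3D7) with his tag at 25 nM final met compounds first, then biotinylated RON2 peptide at 25 nM; detection used donor plus acceptor beads, 10 µg/mL apiece, read by AlphaScreen after 30 min at room temperature.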
# AmpC inh detg: AmpC beta-lactamase inhibition with detergent present | P00811 | AmpC hydrolysis of nitrocefin, absorbance 480 nm, 0.01% Triton | Potency, µM (doses to about 114 µM), for inactives: top-dose activity change, negative = inhibition, hits mostly inhibitors | actives 0.041% (n = 370,000);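 further: 0% = no-compound wells and -100% = no-enzyme wells; nearly all actives have a fitted effect of over 25% in size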
#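 20 mM phosphate pH 7.0 + 0.01% (detergent screen) or 0.0001% Triton X-100; 5.3 nM AmpC reagent; cpd preinc 15 min RT; nitrocefin (800 uM stock) to start; A480 q20 s × 4 min; Activity was normalised to no-enzyme and no-compound control wells.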
# Giardia FBPA inh-1: inhibitors of Giardia lamblia fructose-1,6-bisphosphate aldolase; A8B2U2; purified Giardia FBPA; Potency, µM (highest dose often 59.6 µM), for inactives: at the top dose activity, negative = inhibition, most hits filed as inhibitors; actives 0.71% (n = 290,000); further: nearly all actives have a fitted effect of over 55% in size
#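 Giardia FBPA (40 nM reagent) was preincubated 10 min at RT with compound (up to 57.5 uM final), then substrate plus GAPDH/TPI/NAD/arsenate coupling system with diaphorase/resazurin was added; resorufin fluorescence (525/598 nm) was read after 20 min.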
# AmpC no deterg: AmpC beta-lactamase inhibition without detergent. P00811. AmpC nitrocefin hydrolysis, absorbance 480 nm, 0.0001% Triton. Potency, µM (series often up to 57.1 µM), for inactives: at the top dose activity change, negative = inhibition, usual class: inhibitors. actives 0.52% (n = 330,000). AID 485341;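 further: plate controls were no compound for no effect and no enzyme for full effect; nearly all actives have a fitted effect of over 20% in size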
#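 AmpC (5.3 nM in the dispensed reagent) in 20 mM phosphate pH 7.0 with 0.01% (detergent screen) or 0.0001% Triton X-100 was preincubated with compounds for 15 min at room temperature. Nitrocefin was then added from an 800 uM solution, and hydrolysis was followed at 480 nm.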
# Giardia growth: blocks growth of Giardia lamblia trophozoites; shares compounds with Giardia FBPA inh-1; Giardia lamblia trophozoite growth inhibition; Potency, µM (titrated, usually from 57.5 µM), for the others: at the top dose activity change, negative = inhibition, actives largely listed as inhibitors; actives 5% (n = 1,500); AID 2785;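 further: trophozoites exposed to compound for 48 h at 37 °C; nearly all actives have a fitted effect of over 70% in size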
# Mammalian tox: mammalian cytotoxicity of Giardia aldolase inhibitor hits; shares compounds with Giardia FBPA inh-1; Potency, µM (series often up to 57.5 µM), for the others: top-dose viability change, negative = toxicity, actives largely listed as inhibitors; actives 4% (n = 1,500); AID 2786; mammalian cell viability counter-screen, qHTS;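 further: Chinese hamster ovary cells used as mammalian cytotoxicity surrogate; viability measured as cellular ATP by luminescence; compound exposure lasted 48 h before reading; nearly all actives have a fitted effect of over 60% in size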
# Giardia FBPA inh-2: confirmation of Giardia fructose-bisphosphate aldolase inhibitors | shares compounds with Giardia FBPA inh-1 | AID 2787 | Potency, µM (titrated, usually from 57.5 µM), for inactives: at the highest dose activity change, negative = inhibition, hits mostly inhibitors | purified Giardia aldolase enzyme activity, qHTS | actives 5% (n = 1,500); further: nearly all actives have a fitted effect of over 45% in size
# Rabbit aldolase: selectivity test for Giardia aldolase inhibitors: rabbit aldolase; actives 4% (n = 1,500); Rabbit muscle FBPA enzyme inhibition, selectivity counter-screen; AID 2794; shares compounds with Giardia FBPA inh-1; Potency, µM (doses to about 57.5 µM), for inactives: top-dose activity, negative = inhibition, actives largely listed as inhibitors; further: nearly all actives have a fitted effect of over 60% in size
# Target sequence (P00883 whole entry, looked up): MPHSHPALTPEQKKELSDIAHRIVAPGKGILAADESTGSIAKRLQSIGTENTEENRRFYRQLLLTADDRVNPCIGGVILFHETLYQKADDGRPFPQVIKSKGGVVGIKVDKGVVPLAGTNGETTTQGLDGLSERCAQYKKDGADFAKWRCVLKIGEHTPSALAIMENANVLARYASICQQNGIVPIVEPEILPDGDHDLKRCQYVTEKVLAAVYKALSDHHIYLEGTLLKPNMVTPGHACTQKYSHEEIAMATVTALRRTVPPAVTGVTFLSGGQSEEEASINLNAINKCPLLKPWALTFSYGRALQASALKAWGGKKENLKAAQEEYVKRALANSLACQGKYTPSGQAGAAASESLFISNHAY
# GAPDH coupling: GAPDH inhibition flagged for Giardia aldolase hits. shares compounds with Giardia FBPA inh-1. GAPDH coupling enzyme counterscreen, biochemical, qHTS. Potency, µM (doses to about 57.5 µM), for inactives: at the highest dose activity change, negative = inhibition, usual class: inhibitors. actives 6% (n = 1,500). AID 2795; further: nearly all actives have a fitted effect of over 55% in size
# An asterisk follows results filed as active; ? = inconclusive; nt = no result shown; [ ] = dose if it differs, or a comment. The call rests on the fitted dose curve; in most records, active means well fitted curve in the direction sought with a large enough effect; inconclusive means small, poorly fitted or top-dose-only effect, or another doubt; inactive means no such curve, though single readings can be large; an effect the other way counts as inactive or inconclusive. Unless noted, on the % scale 0 is the no-effect control and ±100 the full control effect; potency means the concentration at half of the fitted maximal effect.
SMILES,AMA1 RON2 block,AmpC inh detg,Giardia FBPA inh-1,AmpC no deterg,Giardia growth,Mammalian tox,Giardia FBPA inh-2,Rabbit aldolase,GAPDH coupling
NS(=O)(=O)c1ccc(N/N=C/c2ccc(O)cc2O)c([N+](=O)[O-])c1,-5.8%,1.9%,1.9%,-34.8%,nt,nt,nt,nt,nt
C=CCSc1n[nH]c(-c2cccs2)n1,5.0%,?,12.6µM*,-16.0%,-21.7%,5.9%,2.9%,-0.7%,3.5%
Oc1cccc2nc3ccccc3nc12,62.9%,-0.3%,17.7µM*,-7.5%,-1.7%[10.4 µM],-9.7%,?,-21.1%,?
CCOc1ccc(C(=O)N2CCC(c3nnc(-c4ccccc4OC)o3)CC2)cc1,nt,0.2%,nt,nt,nt,nt,nt,nt,nt
Cc1nnc(SCC2=C(C(=O)O)N3C(=O)C(NC(=O)Cn4nc(C(F)F)cc4C)C3SC2)s1 (centres undefined),29.0%,-2.2%,14.1µM*,-12.9%,6.7%[10.4 µM],7.1%,-6.1%,1.3%,-1.1%
O=C(Nc1ccc(F)cc1)Oc1ccc[nH]c1=O,18.3%,-4.8%,?,-16.8%,6.9%[38.3 µM],-17.4%,0.461µM*,?,-29.7%
CCOc1cc2[nH]c(=S)n(CCCN(CC)CC)c(=O)c2cc1OCC,2.2%,0.4%,-25.2%,1.4%,nt,nt,nt,nt,nt
Cc1ccc(-n2c(C)cc(C=C3C(=O)N(C)C(=O)N(C)C3=O)c2C)cc1,3.8%,nt,nt,nt,nt,nt,nt,nt,nt
CN(C)C(=S)SSC(=S)N(C)C,-2.3%,79.4µM*,39.8µM*,?,14.1µM*,4.47µM*,?,?,39.8µM*
CC1CCCN(C(=O)CCS(=O)(=O)c2ccc3c(c2)n(C)c(=O)c(=O)n3C)C1 (centres undefined),2.3%,10.3%,10.2%,-6.1%,nt,nt,nt,nt,nt
S=c1[nH]c2cc(Cl)c3cccnc3c2o1,26.7%,-10.0%,3.55µM*,-27.2%,-6.1%[38.3 µM],-14.9%,?,?,?
COC(=O)C1=C(N)OC2=C(C(=O)CCC2)C1c1cccs1 (centres undefined),?,-12.5%,-27.5%,-38.4%,nt,nt,nt,nt,nt
N#Cc1ccc(-c2nc3ccc(Cl)cn3c2Cc2ccccc2)cc1,-17.0%,nt,nt,nt,nt,nt,nt,nt,nt
O=c1ccc2cc3c([nH]c4ccc(Br)cc43)oc-2c1O,nt,-8.0%,14.1µM*,-54.1%,20.1%[10.4 µM],7.2%,10µM*,8.91µM*,10µM*
OCCNc1nc(Cl)nc(NCc2ccco2)n1,-6.4%,-5.3%,-1.2%,-7.1%,nt,nt,nt,nt,nt
O=C1CCn2c1c(O)c1ccccc1c2=O,-9.5%,nt,nt,nt,nt,nt,nt,nt,nt
CS(=O)(=O)c1ccc(S(=O)(=O)N2CCC(CO)(CCCc3ccccc3)CC2)cc1,-6.6%,-4.3%,24.0%,71.8%,nt,nt,nt,nt,nt
CN1CCN(Cc2c(F)cccc2Cl)CC1,14.1µM*,-0.1%,25.1µM*,-4.0%,72.0%,14.0%,-3.1%,-5.8%,?
O=C(Nc1sc2c(c1C(=O)O)CCC2)c1ccc(F)cc1,9.5%,-2.8%,14.1µM*,-21.1%,?,-14.3%,-26.1%,?,?
Cc1cc(C)c2oc(C(=O)Nc3sc4c(c3C(=O)NCc3ccco3)CCC4)cc(=O)c2c1,nt,9.1%,nt,nt,nt,nt,nt,nt,nt
O=C(Nc1ccc(Cl)cc1)N1CCN(c2ccc3nnc(-c4ccc(F)cc4)n3n2)CC1,12.3%,-9.6%,-6.9%,147.7%,nt,nt,nt,nt,nt
COc1ccc(CN2CCN(CCCCOc3ccc(Cl)cc3)CC2)c(OC)c1OC,?,?,17.7µM*,4.4%[2.29 µM],-20.7%,-5.7%,-3.1%,0.7%,8.9%
